Bioassay records: PubChem, National Center for Advancing Translational Sciences (NCATS)
AmpC detergent = inhibitors of E. coli AmpC beta-lactamase with detergent; AmpC hydrolysis of nitrocefin, absorbance 480 nm, 0.01% Triton; P00811; Potency, µM (series often up to 114 µM), without a hit: at the highest dose activity change, negative = inhibition, usual class: inhibitors; AID 485294; 0.041% of 370,000 active;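 also: 0% = no-compound wells and -100% = no-enzyme wells; nearly all actives have a fitted effect of over 25% in size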
Target sequence (P00811 whole entry, looked up): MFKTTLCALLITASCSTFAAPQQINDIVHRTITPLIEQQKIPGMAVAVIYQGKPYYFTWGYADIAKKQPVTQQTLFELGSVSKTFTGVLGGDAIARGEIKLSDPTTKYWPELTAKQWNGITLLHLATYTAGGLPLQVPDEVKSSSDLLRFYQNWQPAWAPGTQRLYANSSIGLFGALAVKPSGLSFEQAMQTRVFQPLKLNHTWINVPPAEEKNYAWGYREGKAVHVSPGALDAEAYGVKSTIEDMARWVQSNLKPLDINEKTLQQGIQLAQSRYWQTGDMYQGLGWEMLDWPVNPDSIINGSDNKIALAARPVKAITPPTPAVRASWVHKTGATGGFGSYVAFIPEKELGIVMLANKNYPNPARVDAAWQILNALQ
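AmpC (5.3 nM in the dispensed reagent) in 20 mM phosphate pH 7.0 with 0.01% (detergent screen) or 0.0001% Triton X-100 was preincubated with compounds for 15 min at room temperature. Nitrocefin was then added from an 800 uM solution, and hydrolysis was followed at 480 nm.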
SARS PLP yeast = SARS-CoV PLP inhibition in yeast; 0.19% of 330,000 active; AID 485353; S. cerevisiae expressing SARS-CoV PLpro, growth rescue; Potency, µM (top dose mostly 32.9 µM), without a hit: top-dose activity, positive = growth rescue, usual class: activators; calls by dose curve; also: 0% is about no effect; nearly all actives have a fitted effect of over 55% in size
Pf growth 48h = P. falciparum growth inhibition at 48 hours (one generation); Potency, µM (titrated, usually from 28.7 µM), for the others: at the top dose activity change, negative = inhibition, usual class: inhibitors; P. falciparum luciferase growth in erythrocytes, 48 h; 5.9% of 310,000 active; also: % is scaled to controls: 0 for no effect and ±100 for the full control effect
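Parasite viability was followed by luminescence of a genomically integrated firefly luciferase. Cultures held 0.1% parasitemia at 2% hematocrit (final), incubated under 5% CO2 at 37 C.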
Pf growth 96h = inhibits malaria parasite growth, 96 h. Potency, µM (titrated, usually from 28.7 µM), for the others: at the highest dose activity change, negative = inhibition, most hits filed as inhibitors. 6.9% of 320,000 active. P. falciparum luciferase reporter growth, 96 h; also: % is scaled to controls: 0 for no effect and ±100 for the full control effect
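Cell-based qHTS: luciferase-tagged P. falciparum in erythrocytes (2% hematocrit, 0.05% parasitemia final) incubated with compounds for 96 hours, 37 C, 5% CO2; luciferase detection reagent then added and luminescence measured.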
AmpC inh no detg = AmpC beta-lactamase inhibition without detergent; P00811; AmpC nitrocefin hydrolysis, absorbance 480 nm, 0.0001% Triton; Potency, µM (titrated, usually from 57.1 µM), for inactives: at the highest dose activity change, negative = inhibition, most hits filed as inhibitors; 0.52% of 330,000 active;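 also: plate controls were no compound for no effect and no enzyme for full effect; nearly all actives have a fitted effect of over 20% in size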
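20 mM phosphate pH 7.0 + 0.01% (detergent screen) or 0.0001% Triton X-100; 5.3 nM AmpC reagent; cpd preinc 15 min RT; nitrocefin (800 uM stock) to start; A480 q20 s × 4 min; Activity was normalised to no-enzyme and no-compound control wells.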
Sm TGR inh = inhibitors of Schistosoma mansoni thioredoxin glutathione reductase; AID 485364; Q962Y6; purified TGR, DTNB reduction, TNB absorbance 405 nm; Potency, µM (titrated, usually from 114 µM), for inactives: at the top dose activity change, negative = inhibition, hits mostly inhibitors; 3% of 360,000 active; also: % is scaled to controls: 0 for no effect and ±100 for the full control effect; nearly all actives have a fitted effect of over 60% in size
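Kinetic colorimetric format: TGR-catalysed, NADPH-driven DTNB reduction monitored via TNB absorbance. Enzyme dispensed at 20 nM; compound exposure 15 min at room temperature before reaction start.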
* hit, by the source's call; u = inconclusive; x = not tested or not shown; [ ] = remark or other dose. Rows were chosen to be rich in hits. Some 12% of all compounds tested hit in one or more screens of this group. Unless noted, calls follow the shape of the dose curve; as a rule, active = well fitted curve in the direction sought with a large enough effect; inconclusive = small, poorly fitted or top-dose-only effect, or another doubt; inactive = no such curve, though single readings can be large; an effect the other way counts as inactive or inconclusive. Potency is read from the fitted curve at half-maximal effect.

SMILES	AmpC detergent	SARS PLP yeast	Pf growth 48h	Pf growth 96h	AmpC inh no detg	Sm TGR inh
CC1(c2ccc([N+](=O)[O-])cc2)Nc2ccccc2S1 (configuration not stated)	2%	-9%	-6%[0.00184 µM]	0%	-38%	0%
Cc1cc(NC(=O)CSc2cn(CCNC(=O)c3ccc(Cl)cc3)c3ccccc23)no1	3%	u	-15%	-60%	10µM*	10%
Cc1cc([N+](=O)[O-])nn1CCCC(=O)Nc1cccc(Cl)c1Cl	10%	-7%	3%	14%	-14%	20%
N#C/C(=C\c1c(F)cccc1Cl)c1nn(-c2ccccc2)c(-n2cccc2)c1C#N	-1%	0%	12µM*	u	-53%	-12%
COCCNc1nc(SCc2ccccc2)nc2sc3c(c12)CCC3	5%	-13%	u	u	25%	-26%
COc1cc(/C=C/C(=O)OCC(=O)NCCC2=CCCCC2)cc(OC)c1OC	x	0%	x	x	97%	x
O=C(c1[nH]nc2c1CCc1ccccc1-2)N1CCN(Cc2ccc3c(c2)OCO3)CC1	-4%	2%	8.3µM*	u	78%	12%
Cc1ccc(OCc2nc(C#N)c(NCc3ccco3)o2)cc1	-13%	-14%	x	u	-44%	u
O=C(CN1CCc2ccccc2C1)Nc1ccccc1Cl	3%	3%	-8%	u	40%	17%
COc1ccc(N2CCN(C(=O)CCS(=O)(=O)c3ccc(C)cc3)CC2)cc1	3%	0%	0%	-7%	65%	25µM*
CCc1ccccc1NC1c2ccccc2C(=O)N1c1cc(C)ccn1 (configuration not stated)	u	-4%	13µM*	50%	-15%	3%
COC(=O)C1=C(c2ccc(F)cc2OCc2ccccc2)C[C@@H]2CC[C@H]1N2C(=O)NCc1ccccc1Cl	-7%	1%	5.2µM*	4.1µM*	-15%	0%
CCC1Oc2ccccc2N(CC(=O)NCc2ccccc2)C1=O (configuration not stated)	8%	x	x	x	x	2%
O=C(Nc1ccc(F)cc1)Nc1ccc(S(=O)(=O)N2CCCC2)cc1	1%	2%	13µM*	7.4µM*	-30%	-12%
Cc1ccc(-c2noc(CCC(=O)NCC3CCCO3)n2)cc1 (configuration not stated)	1%	-8%	x	34%	0%	-5%
Cc1ccc(S(=O)(=O)c2nnn3c2nc(NCCc2ccccc2)c2sccc23)cc1	14%	x	x	x	x	3%
COc1ccc(OC)c(NC(=O)c2cccc(C)c2[N+](=O)[O-])c1	-2%	-2%	9%	1.7µM*	-20%	-7%[57.1 µM]
COc1ccc(/C=C2\SC(=S)N(CCC(=O)Nc3cccc(O)c3)C2=O)cc1OC	3%	1%	0%	u	-22%	3%
CC(C)NCC(O)c1ccccc1Cl (configuration not stated)	x	x	7.6µM*	12µM*	x	x
COc1cc(/C=C(\C#N)c2nc3ccc(C)cc3[nH]2)c([N+](=O)[O-])cc1OC	-10%	-11%	u	u	82%	13%
O=C(NCC1CCCO1)c1cc(-c2ccco2)nc2ccccc12 (configuration not stated)	-15%	6%	2%	14%	-19%	35µM*
Cc1cccc2cc(C(c3nnnn3C(C)(C)C)N3CCN(C(=O)c4ccco4)CC3)c(=O)[nH]c12 (configuration not stated)	-5%	2%	3.3µM*	-25%	-3%	-6%
O=Cc1c(-c2ccccc2)nc2ccccn12	3%	0%	-2%	13µM*	-9%	7%
CN1C(=O)CC(c2ccccc2)Nc2ccccc21 (configuration not stated)	5%	-2%	15%	27%	-3%	-3%
O=C(Nc1ccc(C(F)(F)F)cc1)N1CCC(N2CCCCC2)CC1	-3%	x	x	x	x	8%
SMILES	AmpC detergent	SARS PLP yeast	Pf growth 48h	Pf growth 96h	AmpC inh no detg	Sm TGR inh
COc1nc(NCC(C)C)nc(Oc2ccc(=O)n(-c3ccccc3)n2)n1	-17%	-2%	x	17%	-6%	8%
N#Cc1c(N)n(-c2ccccc2N)c2nc3ccccc3nc12	-6%	3%	-13%	-17%	2%	45µM*
CC(=O)C1C(c2ccc(F)cc2)NC(=O)NC1(O)C(F)(F)F (configuration not stated)	3%	2%	18%	u	-9%	-10%
Cc1ccnc(N2C(=O)C3C4CC(C(Br)C4Br)C3C2=O)c1 (configuration not stated)	1%	-4%	20%	9.3µM*	-6%	-12%
O=[N+]([O-])c1ccccc1NCc1c(O)ccc2ccccc12	-8%	0%	u	u	-46%	1.8µM*
COC(=O)C1=C(c2ccc(OC(F)(F)F)cc2)C[C@@H]2CC[C@H]1N2C(=O)NCCNC(C)=O	-5%	4%	u	27%	75%	-3%
N/C(COc1cccc(Cl)c1)=N\O	-10%	-4%	11%	16%	-16%	4%
Cc1ccccc1C(=O)OCc1cc(=O)n2nc(C3CCCCC3)sc2n1	-1%	x	x	x	x	-19%
CC(c1ccccc1)N1C(=O)CC(Sc2ncccc2C(=O)O)C1=O (configuration not stated)	u	-4%	-1%	2.1µM*	-4%	35µM*
Cc1cc(=O)[nH]c2nnc(SCCC(C)C)n12	0%	x	x	x	x	-1%
CC(C)[C@@]1(NC(=O)[C@@H]2C=C3c4cccc5[nH]cc(c45)C[C@H]3N(C)C2)O[C@@]2(O)[C@@H]3CCCN3C(=O)[C@H](Cc3ccccc3)N2C1=O	-11%	-4%	2.9µM*	2.3µM*	58%	8.9µM*
COc1cc(NC(=O)c2cc([N+](=O)[O-])ccc2NC(=O)CNC2CCCCC2C)cc(OC)c1 (configuration not stated)	-3%	1%	0.41µM*	36%	-34%	5%
Cc1ccc(OCCCCN2CCc3ccccc3C2)c(C)c1	-5%	-2%	-33%	-35%	23%	-17%
Cc1cccc(NC(=O)[C@@H](NC(=O)N2C[C@H]3C[C@@H](C2)c2cccc(=O)n2C3)C(C)C)c1	-16%	5%	18%	5.2µM*	19%	-10%
CC1CCN(C(=S)SCc2nc(N)nc(Nc3ccccc3)n2)CC1	-6%	0%	-24%	-26%	-56%	-14%
CCOc1cccc(CN2CCCC(C(=O)c3cc(Cl)ccc3OC)C2)c1O (configuration not stated)	2%	5%	1.7µM*	-28%	64%	-20%
CC(=O)NCCC(=O)Nc1cc(S(=O)(=O)N2CCCCC2)ccc1N1CCCCC1	3%	2%	1.2µM*	1.2µM*	140%	-3%
CC(=O)N1c2c(cc(Br)cc2S(=O)(=O)N2CCN(C(=O)c3ccco3)CC2)CC1C (configuration not stated)	u	-5%	10µM*	x	136%	-22%
CCCc1n(CC(O)COCc2ccccc2)c2ccccc2[n+]1C (configuration not stated)	5%	-1%	3.3µM*	6%	7%	3%
